# Measurements: PubChem BioAssay AID1835 (Johns Hopkins Ion Channel Center, 2009)
# Screen size: about 2,400 compounds; about 750 (31%) were called active.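 The calls were made as follows: active = median signal gain over dofetilide-blocked control wells reaching their mean plus 3 SD, so readout 1 at least 0; inactive = the rest.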 The list shows a part of the results. Where a SMILES comes first, the peptide text is derived from it. The star is where a group is joined. Cbz = O=C(OCc1ccccc1)*
# Target: Voltage-gated inwardly rectifying potassium channel KCNH2 (Homo sapiens) (UniProt Q12809)
# Sequence (Q12809 whole entry, looked up): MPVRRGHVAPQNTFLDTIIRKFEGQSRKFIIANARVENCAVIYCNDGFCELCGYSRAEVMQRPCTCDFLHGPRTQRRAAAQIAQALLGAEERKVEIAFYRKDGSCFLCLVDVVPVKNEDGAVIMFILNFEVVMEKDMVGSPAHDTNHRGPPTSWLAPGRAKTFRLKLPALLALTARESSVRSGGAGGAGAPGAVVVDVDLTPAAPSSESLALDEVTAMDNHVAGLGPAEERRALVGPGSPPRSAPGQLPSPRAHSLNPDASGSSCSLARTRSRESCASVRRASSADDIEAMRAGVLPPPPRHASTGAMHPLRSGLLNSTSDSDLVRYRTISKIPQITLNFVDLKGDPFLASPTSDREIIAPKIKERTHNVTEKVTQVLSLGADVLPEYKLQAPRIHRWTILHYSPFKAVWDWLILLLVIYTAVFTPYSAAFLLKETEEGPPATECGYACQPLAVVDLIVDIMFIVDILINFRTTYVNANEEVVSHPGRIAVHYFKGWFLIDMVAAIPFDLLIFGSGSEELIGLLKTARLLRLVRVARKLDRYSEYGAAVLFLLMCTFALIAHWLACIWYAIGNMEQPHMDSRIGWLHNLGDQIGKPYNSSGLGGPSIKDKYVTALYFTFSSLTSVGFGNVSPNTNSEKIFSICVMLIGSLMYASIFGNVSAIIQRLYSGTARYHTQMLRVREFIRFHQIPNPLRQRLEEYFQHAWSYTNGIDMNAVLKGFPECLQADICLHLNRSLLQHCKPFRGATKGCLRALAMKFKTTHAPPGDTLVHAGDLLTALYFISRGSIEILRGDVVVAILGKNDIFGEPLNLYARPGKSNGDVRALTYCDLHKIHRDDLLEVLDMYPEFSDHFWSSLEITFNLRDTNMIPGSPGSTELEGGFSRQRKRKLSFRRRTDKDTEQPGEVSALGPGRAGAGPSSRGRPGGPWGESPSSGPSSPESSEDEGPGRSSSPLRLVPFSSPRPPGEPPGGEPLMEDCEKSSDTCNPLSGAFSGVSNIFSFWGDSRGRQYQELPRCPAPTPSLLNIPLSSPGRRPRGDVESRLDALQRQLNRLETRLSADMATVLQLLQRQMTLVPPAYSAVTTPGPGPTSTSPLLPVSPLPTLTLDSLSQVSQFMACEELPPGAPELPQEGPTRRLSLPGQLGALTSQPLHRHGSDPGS
# Assay: hERG protection against dofetilide inhibition, confirmation, cell-based, thallium flux, duplicate retest, dofetilide IC70 (AID 1835)
# Conditions: hERG cell line, FluxOR thallium flux, dofetilide-blocked; at 10 µM; active compounds read high
row,SMILES,"activity increase over dofetilide control, less the hit threshold"
1,COc1ccc(CS(=O)(=O)CC2(O)CCN(C(=O)c3cccc(C(F)(F)F)c3)CC2)cc1,-27% (inactive)
2,O=c1oc2ccccc2c(NC2CCCCC2)c1NS(=O)(=O)c1ccc(Cl)cc1,-6% (inactive)
3,CC(C)=CCCC1=CCC2C(=O)NNC(=O)C2C1 (centres undefined),-11% (inactive)
4,CCC(C)C(NC(=O)C(C)NC(=O)CNC(=O)CNC(=O)OCc1ccccc1)C(=O)OC (centres undefined) (Cbz-GGAI-OMe; configuration not given here),-22% (inactive)
5,Nc1ccc2c(c1)C(=O)C(=O)c1ccccc1-2,10% (active)
6,COc1ccc(/C=C2\SC(=N)N(c3nccs3)C2=O)cc1OC,30% (active)
7,CCOc1ccc(C(C)NC(=S)NC2CCCCC2)cc1 (centres undefined),-9% (inactive)
8,CCOC(=O)Cn1cc(C=O)c2ccccc21,-17% (inactive)
9,CC(=O)c1ccc2c(c1)OCCOCCOCCO2,-14% (inactive)
10,O=[N+]([O-])c1ccc(Nc2ccccc2F)nc1,-3% (inactive)
11,O=C(COc1ccc2ccccc2c1)NNC(=O)C(=O)Nc1ccccc1,55% (active)
12,CC(/C=C1\N=C(SCc2ccccc2Cl)SC1=O)=C\c1ccccc1,-9% (inactive)
13,O=C(N1CCOCC1)N1CCC(n2nnc3ccccc32)CC1,-8% (inactive)
14,Cc1ccc(-n2ncc3c2CCCC3NC(=O)c2csnn2)cc1C (centres undefined),21% (active)
15,CCC(=O)N1c2ccc(C)cc2C2=NNC(=S)NC21O (centres undefined),-6% (inactive)
16,O=C(O)COc1ccccc1/C=C1\SC(=S)N(NC(=O)c2ccccc2O)C1=O,-11% (inactive)
17,c1ccc(-c2ccnc3nc(N4CCN(c5ccccc5)CC4)nn23)cc1,-35% (inactive)
18,COc1ccc(-c2nc(-c3ccccn3)ncc2S(C)(=O)=O)cc1,-15% (inactive)
19,COc1ccc(C(=O)Nc2ccc(-n3nncc3C(C)(C)C)cc2)cc1,-4% (inactive)
20,COc1ccc(-n2nc(C(=O)NCC(=O)NCc3ccc(F)cc3)c3ccccc3c2=O)cc1OC,-13% (inactive)
21,CCC1CCc2c(sc(NC(=O)C3CC=CCC3C(=O)O)c2C#N)C1 (centres undefined),2% (active)
22,Cc1ccc(OC(=O)c2sc3ncn(C)c(=O)c3c2C)cc1,-18% (inactive)
23,CCCCCCC12CCC(C(=O)O)(CC1)CC2,14% (active)
24,COc1ccc(S(=O)(=O)N2CCCC(C(=O)Nc3ccc(OC)c(OC)c3)C2)cc1 (centres undefined),-22% (inactive)
25,Nc1cccc(Oc2cnccn2)c1,-5% (inactive)
26,Cc1ccc(-c2nc(N)s[n+]2-c2ccccc2)cc1,17% (active)

row,SMILES,"activity increase over dofetilide control, less the hit threshold"
1,Cn1nnnc1SCC(=O)Nc1ccccn1,4% (active)
2,Cc1ccc(/C=C(\NC(=O)c2ccccc2)C(=O)N2CCCCC2)cc1,-26% (inactive)
3,CCC1Nc2ncnc(N3CCOCC3)c2N(Cc2ccc(C)cc2)C1=O (centres undefined),-16% (inactive)
4,CSC1=C(C#N)C(CC(C)C)C2=C(CCCC2=O)N1 (centres undefined),-12% (inactive)
5,Cc1cc(=O)oc2cc(OC(C(=O)O)c3ccccc3)ccc12 (centres undefined),-19% (inactive)
6,COc1ccc(C(=O)CSc2nnc3ccc(-c4ccccn4)nn23)cc1,-11% (inactive)
7,CSc1nc(C)c2c(n1)N(c1ccc(C(C)C)cc1)CC2,-9% (inactive)
8,C=CCN(c1cccc(C(F)(F)F)c1)S(=O)(=O)c1cccc(C(=O)OCC(=O)Nc2ccccc2)c1,-6% (inactive)
9,CCOC(=O)C1=C(O)c2ccccc2C(=O)/C1=C\c1ccc(CC)cc1,28% (active)
10,CC/C(=N\NC(=O)c1nnn(-c2nonc2N)c1-c1cccs1)c1ccccc1,-4% (inactive)
11,Cc1c(C(=O)NC(=S)NCc2cccnc2)oc2ccccc12,-7% (inactive)
12,O=c1cc(CN2CCN(S(=O)(=O)c3ccc4c(c3)OCCO4)CC2)c2ccc(O)cc2o1,-5% (inactive)
13,CC(=O)c1ccc2c3c(cccc13)CC2,-7% (inactive)
14,Cc1ccc(C)c(NC(=S)NNC(=O)c2csc3c2CCC(C)C3)c1 (centres undefined),9% (active)
15,Cc1ccc(C(=O)N2CCN(c3ccccc3)CC2)cc1S(=O)(=O)N1CCCC1,19% (active)
16,COc1cc(NC(=O)c2ccccc2OCc2ccccc2)cc(OC)c1OC,-16% (inactive)
17,O=C1C=C(NCCN2CCOCC2)C(=O)c2cnccc21,-3% (inactive)
18,O=C(CCc1ccccc1)Nc1nccs1,-12% (inactive)
19,CSC(=S)N/N=C/c1ccc(Br)cc1,46% (active)
20,Cc1ccc(SCc2ccc(C(=O)N3CCCC3)cc2)cc1,9% (active)
21,CCOC(=O)C(=CNc1cc(C)ccn1)C(=O)OCC,10% (active)
22,COc1ccccc1NC(=S)N1CCCc2ccccc21,-16% (inactive)
23,CCCC(=O)n1nc(-c2ccccc2)nc1N,-17% (inactive)
24,CCOC(=O)c1ccc(NC(=O)Cn2nnc(-c3ccccc3)n2)cc1,-19% (inactive)
25,CCC1CCCCN1C(=S)NC(=O)c1cccc([N+](=O)[O-])c1 (centres undefined),36% (active)
26,O=C(NC(=S)Nc1nc(-c2ccccc2)cs1)c1cccs1,17% (active)

row,SMILES,"activity increase over dofetilide control, less the hit threshold"
1,CSc1nc2ccc(S(=O)(=O)N3CCc4ccccc43)cc2s1,0% (inactive)
2,O=C(CCc1ccccc1)NC(=S)Nc1cc(C(F)(F)F)ccc1N1CCOCC1,-14% (inactive)
3,CCN(CC)S(=O)(=O)c1ccc2[nH]c(=O)cc(C(=O)Nc3cccc(C(C)=O)c3)c2c1,-4% (inactive)
4,CCn1c(O)c(N=NC2=NC(=O)CS2)c2cc(C)ccc21,-10% (inactive)
5,Cc1ccc(C(=O)Sc2cccccc2=O)cc1,8% (active)
6,Cc1ccccc1Cc1c(C)nc2c(C(=O)NCc3ccc4c(c3)OCO4)cnn2c1C,-11% (inactive)
7,Cc1csc(NC(=O)c2cn3ccccc3n2)n1,-12% (inactive)
8,O=c1c2cccnc2[nH]c(=S)n1CCC1=CCCCC1,-3% (inactive)
9,CCOc1ccc(CCNC(=O)Nc2ccccc2C)cc1OCC,-12% (inactive)
10,C=CCN1C(=O)C(Cc2ccc(OCC)cc2)SC1=Nc1ccc(C(=O)O)cc1 (centres undefined),-11% (inactive)
11,O=C(NC(=S)Nc1ccccc1Br)c1ccco1,-1% (inactive)
12,CN(Cc1cnn(C)c1)C(=O)C1CCC(=O)N(Cc2cccc(C(F)(F)F)c2)C1 (centres undefined),-10% (inactive)
13,CC(C)COn1c(=S)[nH]c2ccccc2c1=O,18% (active)
14,O=C(CCC(=O)N1CCN(S(=O)(=O)c2ccccc2)CC1)c1cccs1,-14% (inactive)
15,O=C(Nc1ccc(Oc2cccnc2)cc1)c1cccc([N+](=O)[O-])c1,-6% (inactive)
16,COc1ccc(C(=O)CC(=O)C(=O)Nc2ccccc2Cl)cc1,31% (active)
17,O=C(NCC1CCS(=O)(=O)C1)Oc1ccccc1 (centres undefined),-15% (inactive)
18,Cc1ccccc1NC(=O)CN1C(=O)S/C(=C\c2ccc(-c3cccc(C(=O)O)c3C)o2)C1=O,19% (active)
19,O=C(CSc1nc2ccc(NC(=O)c3ccccc3C(=O)O)cc2s1)Nc1c(Cl)cccc1Cl,0% (inactive)
20,O=C(NC(=S)N1CCc2ccccc21)c1ccccc1Br,92% (active)
21,COc1ccccc1C(=O)NC(=S)NNC(=O)c1sc2ccccc2c1Cl,-18% (inactive)
22,O=C(NCCOC(=O)c1ccc([N+](=O)[O-])cc1)c1cccnc1,-4% (inactive)
23,OC(CNCC(c1ccc(Cl)cc1Cl)c1c[nH]c2ccccc12)c1ccccc1 (centres undefined),-48% (inactive)
24,O=C(NC(=S)Nc1nc(-c2ccc([N+](=O)[O-])cc2)cs1)c1ccco1,16% (active)
25,CC(C)Oc1cc(S(=O)(=O)N2CCCCC2)ccc1N,-18% (inactive)
26,COc1ccc(CCNS(=O)(=O)c2csc(C(N)=O)c2)cc1OC,-14% (inactive)

row,SMILES,"activity increase over dofetilide control, less the hit threshold"
1,CSc1nc2c(c(=O)[nH]1)C(c1ccc(Cl)cc1)CC(=O)N2 (centres undefined),113% (active)
2,C/C(=N\NC(N)=S)c1ccncc1,-3% (inactive)
3,CCCN(CC1CC1)C(=S)Nc1ccccc1F,-7% (inactive)
4,O=C(Nc1cccc2[nH]ncc12)c1ccc(F)cc1,-7% (inactive)
5,COc1ccc(CCNC(=O)C2CCCN(S(C)(=O)=O)C2)cc1 (centres undefined),-15% (inactive)
6,CC1CCN(c2ccc3c(c2)S(=O)(=O)c2ccccc2C3=O)CC1,-27% (inactive)
7,COc1cccc(C(=O)Nc2cccc(-c3ccc(N4CCOCC4)nn3)c2)c1,-14% (inactive)
8,CC(C)CCn1c(SCC(=O)NC2CC2)nc2cc(Cl)ccc2c1=O,-13% (inactive)
9,COc1ccc(NC(=O)c2cn(-c3ccccc3)nc2-c2ccncc2)cc1,40% (active)
10,Cc1c(C#N)c(O)[nH]c(=O)c1N=Nc1ccc(Br)cc1C(=O)O,46% (active)
11,CCCc1cc(C(=O)NNC(=S)Nc2cccc(C)c2)cs1,-22% (inactive)
12,CCC(C)c1ccccc1NC(=O)C(C)NCCN(C)C (centres undefined),-13% (inactive)
13,O=C(O)c1cccc2cc(-c3ccccc3)oc(=O)c12,-13% (inactive)
14,COc1ccc(-c2cc(C(F)(F)F)nc(SCC(=O)NCc3cccs3)n2)cc1,-18% (inactive)
15,COc1ccc(-n2c(=S)[nH]c3ccccc3c2=S)cc1,-12% (inactive)
16,CSc1nc2c(c(=O)[nH]1)C(c1ccc(F)cc1)CC(=O)N2 (centres undefined),18% (active)
17,C=CCn1c(SCc2ccc(C(=O)O)cc2)nc2sc(C)c(C)c2c1=O,20% (active)
18,CS(=O)(=O)c1sc(C(=O)NC(=S)Nc2ccc(OC(F)(F)F)cc2)c2c1C=CCC2,11% (active)
19,COC(=O)c1c(NS(=O)(=O)c2ccc3ccccc3c2)sc2c1CCCC2,29% (active)
20,Cc1cccc(/C=N/Nc2ccc3ccccc3n2)c1,-3% (inactive)
21,Cc1cc(OCCN2CCCCCC2)ccc1[N+](=O)[O-],-3% (inactive)
22,Oc1c(Cl)cc(Cl)cc1/C=N/c1ncn[nH]1,15% (active)
23,Cc1c(/C=C2\SC(=O)N(CC(=O)Nc3ccc4c(c3)OCO4)C2=O)c2ccccc2n1C,-11% (inactive)
24,CC(NC(=O)COC(=O)C1CCC1)c1ccccc1 (centres undefined),-6% (inactive)
25,O=C1c2ccccc2C(=O)N1CCc1nc(-c2ccccn2)no1,-12% (inactive)
26,Nc1nonc1C(=O)N1CCCC1,-9% (inactive)
